# This is a sample that favours compounds with a hit; in the whole collection about 12% have one here.
# BAZ2B block: blocks human BAZ2B; Q9UIF8; AlphaScreen BAZ2B-H3K14Ac peptide displacement; Potency, µM (highest dose often 114 µM), for inactives: at the highest dose activity change, negative = inhibition, hits mostly inhibitors; 360,000 compounds, 4.4% hits; AID 504333; further: on the % scale 0 is the no-effect control and ±100 the full control effect; nearly all actives have a fitted effect of over 60% in size
#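 Compounds, titrated to a top concentration of 110 uM, were incubated 30 min at room temperature with preformed BAZ2B/acetyl-K14 H3 peptide complex (50 nM each). Proximity signal was measured by AlphaScreen after 20 min with beads.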
# HP1b binding inh: blocks HP1-beta chromodomain binding to methylated histone tails; Potency, µM (doses to about 114 µM), without a hit: at the top dose activity change, negative = inhibition, hits mostly inhibitors; P83916; AID 540317; AlphaScreen HP1-beta / biotin-H3K9me3 peptide binding; 390,000 compounds, 0.56% hits; further: nearly all actives have a fitted effect of over 70% in size
# Target sequence (P83916 whole entry, looked up): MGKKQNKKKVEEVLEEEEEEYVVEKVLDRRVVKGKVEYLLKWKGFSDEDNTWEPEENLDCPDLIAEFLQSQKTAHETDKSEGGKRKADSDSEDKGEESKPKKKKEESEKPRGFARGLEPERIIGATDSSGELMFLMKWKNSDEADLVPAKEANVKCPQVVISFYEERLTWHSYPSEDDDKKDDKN
#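 Compound inhibition of the preformed complex between 50 nM HP1-beta and 50 nM biotinylated H3K9me3 peptide was read by AlphaScreen. Buffer was PBS pH 7.4 with 0.01% Tween-20. Incubations ran 30 min at room temperature, with 10 ug/mL donor/acceptor beads.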
# L3MBTL1 block: inhibitors of human L3MBTL1; 230,000 compounds, 0.66% hits; Q9Y468; Potency, µM (highest dose often 57.1 µM), for the others: at the top dose activity, negative = inhibition, hits mostly inhibitors; AlphaScreen L3MBTL1–H3K9me1 peptide binding; further: on the % scale 0 is the no-effect control and ±100 the full control effect; nearly all actives have a fitted effect of over 60% in size
#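 L3MBTL1 (50 nM) pre-complexed 30 min with biotinylated H3(1-15)K9me1 peptide (75 nM), then compounds added for 30 min at room temperature; AlphaScreen streptavidin donor/nickel chelate acceptor beads (10 ug/mL final) read after 30 min dark incubation.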
# G9a inh: blocks human histone lysine methyltransferase G9a; G9a H3K9 monomethylation, AlphaScreen, 2 h; Potency, µM (doses to about 102 µM), for the others: at the highest dose activity, negative = inhibition, actives largely listed as inhibitors; 350,000 compounds, 8.8% hits; further: on the % scale 0 is the no-effect control and ±100 the full control effect; nearly all actives have a fitted effect of over 75% in size
# Target sequence (Q96KQ7 913-1193 limits assumed): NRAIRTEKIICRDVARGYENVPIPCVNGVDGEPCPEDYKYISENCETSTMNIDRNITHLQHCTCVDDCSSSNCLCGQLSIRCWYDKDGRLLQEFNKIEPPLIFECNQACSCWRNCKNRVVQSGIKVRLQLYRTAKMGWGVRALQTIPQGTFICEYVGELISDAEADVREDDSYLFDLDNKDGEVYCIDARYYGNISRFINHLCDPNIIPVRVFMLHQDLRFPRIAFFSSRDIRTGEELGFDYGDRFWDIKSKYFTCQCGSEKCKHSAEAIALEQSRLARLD
#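 Compounds were preincubated with 20 nM G9a for 15 min, after which biotinylated H3K9 peptide (500 nM) and SAM (20 uM) started a 2 h room-temperature reaction. Monomethylated product was quantified by antibody-based AlphaScreen chemiluminescence.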
# JMJD2A Tudor inh: inhibitors of human JMJD2A Tudor domain. O75164. AlphaScreen JMJD2A-Tudor / H3K4me3 peptide binding. Potency, µM (highest dose often 114 µM), for the others: at the top dose activity change, negative = inhibition, usual class: inhibitors. 390,000 compounds, 4.4% hits. AID 504339; further: on the % scale 0 is the no-effect control and ±100 the full control effect; nearly all actives have a fitted effect of over 50% in size
# Sfp PPTase inh: blocks B. subtilis Sfp PPTase activity; Potency, µM, without a hit: largest response in the series, negative = inhibition, hits mostly inhibitors; Q9F4F7; 310,000 compounds, 3.5% hits; Biochemical Sfp PPTase activity, qHTS;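 further: the enzyme is Sfp with the accession as filed and its product quenches rhodamine fluorescence; 0% = enzyme reaction without inhibitor and -100% = no enzyme wells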
#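 Fluorescence-quenching assay: 15 nM Sfp-PPTase preincubated 15 min at room temperature with compound, then 5 uM rhodamine-CoA and 12.5 uM BHQ-2-labelled YbbR peptide added. Fluorescence (ex 525/em 598 nm) read at start and after 30 min; difference gives rate.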
# * = called active by the depositor; u = inconclusive; x = no result given; [ ] = remark or other dose. The call rests on the fitted dose curve; in most records, active means well fitted curve in the direction sought with a large enough effect; inconclusive means small, poorly fitted or top-dose-only effect, or another doubt; inactive means no such curve, though single readings can be large; an effect the other way counts as inactive or inconclusive. Potency means the concentration at half of the fitted maximal effect.
SMILES,BAZ2B block,HP1b binding inh,L3MBTL1 block,G9a inh,JMJD2A Tudor inh,Sfp PPTase inh
COc1ccc(-c2nc3scc(CCNS(=O)(=O)c4ccc(F)cc4C)n3n2)cc1,-10%,30%,x,10%[59 µM],-4%,x
CCCOc1ccc(-c2c(C(=O)N/N=C/c3cccs3)nnn2-c2nonc2N)cc1,-3%,51%,x,12%,-1%,11%
COc1ccc(-c2sc(Nc3ccccc3)n[n+]2-c2ccc(F)cc2)c(C)c1C,u,-3%,-5%,u,u,-3%
O=C(Cn1cnc([N+](=O)[O-])n1)N/N=C/c1ccccc1O,14µM*,50%,u,95%[59 µM],u,27%
Cc1cc(C(=O)CN2C(=O)NC(C)(c3cccc(Br)c3)C2=O)c(C)n1Cc1ccco1 (stereo unspecified),-3%,-16%,-15%,50µM*,-31%,-3%
CCN(CC)S(=O)(=O)c1cc(NS(=O)(=O)c2cccs2)ccc1C,x,17%,1%,x,-8%,x
Cc1cccc2c1cnn2C(=O)Nc1ccc(Br)cc1F,-6%,24%,x,35µM*,10%,8%
CC1CCN(CCCNC(=O)c2coc3nc4ccccc4nc23)CC1,-3%,34%,-6%[11.4 µM],-34%[12.7 µM],-7%,17%
CCC(NC(=O)Nc1cc(Cl)ccc1OC)c1c(-n2cccc2)sc2c1CCN(C)C2 (stereo unspecified),u,u,x,16µM*,u,x
Cc1ccccc1-c1nn2c(=O)cc(CN3CCN(C(=O)c4ccc(C(C)(C)C)cc4)CC3)nc2s1,-5%,-2%[57 µM],x,-22%[59 µM],-22%,x
O=C(Nc1ccccc1)O[C@@H]1C[C@H]2CCC(=O)N3CC[C@@H](C1)[C@@H]23,5%,x,0%,x,x,-3%
CC(C)(C)c1ccc(S(=O)(=O)N2CCN(c3nc(-c4ccccc4)nc4ccccc34)CC2)cc1,x,26%,x,x,-2%,x
CN(C)CCCN(C(=O)c1ccc(C(=O)c2ccccc2)cc1)c1nc2cc3c(cc2s1)OCCO3,32µM*,-6%,x,x,50µM*,-18%
O=C(CCc1nnc(CCc2c[nH]c3ccccc23)o1)NC1CCC1,-13%,-12%,5%,x,-12%[11.4 µM],-5%
C=C1C(=O)O[C@@H]2[C@H]3O[C@]3(C)CC/C=C(\C)CC[C@@H]12,x,55%,x,7.9µM*,-4%,-25%
CCOC(=O)c1ccccc1NC1CC(=O)N(c2ccccc2C)C1=O (stereo unspecified),1%,7%,x,u,-20%,79µM*
COc1ccc(C2CC(c3ccccc3)=NN2C(=O)COC(=O)c2cccnc2)cc1 (stereo unspecified),-37%,38%,-11%,18µM*,-8%,-17%
CCOC(=O)/C(C#N)=C1/C=CN(Cc2ccccc2)C=N1,9%,-1%,-3%,19%,-20%,5%
COc1cc(C)ccc1OCCSc1nnc(-c2ccc(C)cc2)o1,82%,72%,x,-49%[59 µM],53%,x
Cc1ccc(NC(=S)N2CCc3[nH]c4ccccc4c3C2)cc1,25µM*,-30%,x,x,u,7%
Cc1nnc2ccc(-c3ccc(NC(=O)c4ccco4)cc3)nn12,-20%,14%,x,35µM*,-5%,-3%
CN(C)S(=O)(=O)c1ccc(C(=O)OCc2nnc(-c3ccccc3)o2)cc1,1%,30%,2%,9%,-1%,0%
C=CC1=C(C)C2=Cc3c(C=C)c(C)c4[n]3[Sn+2][n]3c(c(C)c(CCC(=O)O)c3=CC3=NC(=C4)C(C)=C3CCC(=O)O)=CC1=N2,x,x,x,x,x,10µM*
Cc1ccc(NC(=O)c2sc3nc(-c4ccncc4)ccc3c2N)cc1,1%,41%,x,u,2%,x
O=C1C(=O)N(Cc2ccc(Cl)c(Cl)c2)c2ccccc21,x,x,x,x,x,50µM*
SMILES,BAZ2B block,HP1b binding inh,L3MBTL1 block,G9a inh,JMJD2A Tudor inh,Sfp PPTase inh
Cc1ccc(OCCNC(=O)CCc2ccccc2)cc1C,x,24%,x,x,8%,x
CCc1ccc(S(=O)(=O)/N=C2\C=C(NS(=O)(=O)c3ccccc3)C(=O)c3ccccc32)cc1,8.9µM*,14µM*,x,13µM*,22µM*,-6%
C=CCOc1ccc(C2NC(=S)NC3=C2CCc2ccccc23)cc1 (stereo unspecified),u,0%,-1%,22µM*,u,-2%
COc1cc(OC)c(NC(=O)C(NS(=O)(=O)c2cccc3nsnc23)c2ccccc2)cc1Cl (stereo unspecified),x,10%,x,u,u,x
O=C(O)[C@H]1CCCC[C@H]1C(=O)Nc1ccc(Nc2ccccc2)cc1,-35%,13%,-12%,8.9µM*,-11%,3%
Cc1ccc(/C=N/N2CCN(C3c4ccccc4-c4ccccc43)CC2)o1,35µM*,u,-29%,x,45µM*,18µM*
CN(C)c1ccc(-c2n[nH]c(=S)n2-c2ccccc2)cc1,-14%,-14%,-8%,1.8µM*,7.9µM*,-1%
COc1ccc(C(CNS(=O)(=O)c2ccc(C)cc2)N2CCN(C)CC2)cc1 (stereo unspecified),-21%,26%,-7%,u,-3%,x
CCCN(CCC)C(=O)CSc1ncccc1C(=O)O,-1%,23%,u,u,89µM*,u
O=c1cc(-c2ccccc2Cl)oc2cc(O)cc(O)c12,-23%,22%,-4%,45µM*,-18%,-10%
Cc1nc(NCCc2ccccc2)c2oc3ccccc3c2n1,u,35%,x,79µM*,-10%,-1%
Cc1nc2ccccc2c(=O)[nH]1,2%,31%,x,4%[59 µM],-4%,16%

# Screening results deposited in PubChem by National Center for Advancing Translational Sciences (NCATS).
